Hits are enriched below; roughly 2.8% of the tested compounds scored in any of these assays.
POLB inh = qHTS Assay for Inhibitors of DNA Polymerase Beta; Pol beta primer extension/strand displacement, fluorescence kinetic; Potency, µM (titrated, usually from 114 µM), for the others: top-dose activity change, negative = inhibition, actives largely listed as inhibitors; actives 1.3% (n = 340,000); note: potency is the fitted concentration of half-maximal effect; % is set by controls: 0 for no effect and ±100 for the full control effect
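Reaction started by 50 nM substrate onto compound-treated Pol beta (10 nM, 15 min preincubation, room temperature); plates read at 0 min and 10 min. Normalized concentration-effect data fitted by four-parameter Hill equation.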
Pol eta inh = qHTS for Inhibitors of Polymerase Eta. DNA polymerase eta (Homo sapiens), Q9Y253. recombinant Pol eta, fluorescent DNA replication assay. Potency, µM (highest dose often 114 µM), without a hit: at the highest dose activity change, negative = inhibition, hits mostly inhibitors. actives 1.2% (n = 390,000); note: potency is the fitted concentration of half-maximal effect; % is set by controls: 0 for no effect and ±100 for the full control effect
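Pol eta (10 nM) was preincubated with compounds for 15 min at room temperature, after which fluorescent replication substrate (50 nM final) was added to start the reaction. Fluorescence was read kinetically at 0 and 10 min.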
WRN helicase inh = qHTS for Inhibitors of WRN Helicase | WRN helicase unwinding, fluorescent forked duplex, kinetic | actives 0.46% (n = 360,000) | AID 651768, 2012 | Potency, µM (titrated, usually from 114 µM), for the others: at the top dose activity change, negative = inhibition, actives largely listed as inhibitors; note: potency is the fitted concentration of half-maximal effect; % is set by controls: 0 for no effect and ±100 for the full control effect; nearly all actives have a fitted effect of over 55% in size
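Fluorescence dequenching readout, ex 525 nm/em 598 nm, kinetic mode: forked duplex DNA (100 nM final) with adjacent fluorophore and quencher unwound by WRN (20 nM final) with 2 mM ATP. Compound preincubation 15 min, room temperature.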
POLI inh = qHTS for Inhibitors of Polymerase Iota; DNA polymerase iota (Homo sapiens), Q9UNA4; Pol iota fluorescent replication assay, 10 min; Potency, µM (top dose mostly 115 µM), for the others: at the highest dose activity, negative = inhibition, hits mostly inhibitors; actives 1% (n = 390,000); note: potency is the fitted concentration of half-maximal effect
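Fluorescent replication assay read twice, at 0 min and 10 min after adding 50 nM (final) substrate. Enzyme (10 nM) and compounds were first incubated 15 min at room temperature; enzyme-free buffer wells were negative controls.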
POLK inh = qHTS for Inhibitors of Polymerase Kappa; DNA polymerase kappa (Homo sapiens), Q9UBT6; purified Pol kappa, fluorescent DNA synthesis assay, 10 min; Potency, µM (highest dose often 107 µM), inactives show top-dose activity, negative = inhibition, usual class: inhibitors; actives 0.53% (n = 400,000); AID 588579, 2011; note: potency is the fitted concentration of half-maximal effect; % is set by controls: 0 for no effect and ±100 for the full control effect
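10 nM Pol kappa preincubated 15 min at room temperature with compounds, then reaction started with substrate at 50 nM final. Fluorescence read kinetically at 0 and 10 min; buffer-only wells served as negative control.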
PI5P4Ka inh = qHTS for Inhibitors of phosphatidylinositol 5-phosphate 4-kinase (PI5P4K); Phosphatidylinositol 5-phosphate 4-kinase type-2 alpha (Homo sapiens), P48426; PI5P4Kalpha enzyme, ADP-Glo luminescence, 60 min; hits give low values; max response, %; actives 1.2% (n = 330,000); active = max response of -50% or lower; inconclusive = between -30% and -50%; inactive = -30% or higher; note: value at the top dose of about 77 µM; % is set by controls: 0 for no effect and ±100 for the full control effect
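Compounds were pin-transferred onto PI5P4Kalpha and substrate in HEPES pH 7.4 buffer with EGTA, CHAPS and 5% DMSO. ATP (5 microM final) started the reaction, which ran 60 minutes at room temperature before ADP-Glo detection.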
An asterisk follows results filed as active; ? = inconclusive; . = not tested or not shown; ! = a repeat was not active; [ ] = another dose, or the depositor's remark. Unless noted, calls come from the whole dose curve; as a rule, active = well fitted curve in the direction sought with a large enough effect; inconclusive = small, poorly fitted or top-dose-only effect, or another doubt; inactive = no such curve, though single readings can be large; an effect the other way counts as inactive or inconclusive.

SMILES	POLB inh	Pol eta inh	WRN helicase inh	POLI inh	POLK inh	PI5P4Ka inh
O=C(CSc1nnc(SCc2cccc3ccccc23)s1)Nc1ccc(C(=O)O)cc1	-6%	7%	?	-2%	-7%	-93*
CCOC(=O)C1=C(C)N(CCCC(=O)O)C(=O)NC1c1ccccc1Cl (stereo unspecified)	.	-14%	-3%	8%	-16%	-89*
CCCCN1/C(=C/c2cccc[n+]2C)Sc2cc(NC(C)=O)ccc21	3%	-9%	0%	-24%	-2%	-10
CCC(NC(=O)Nc1ccc(O)cc1)(C(F)(F)F)C(F)(F)F	12%	-16%	-1%	18µM*	-23%	-2
COC(=O)C1N2C(=O)[C@@H](NC(=O)COc3ccccc3)[C@H]2SC1(C)C (stereo partly specified)	.	-6%	-2%	79µM*!	14%	2
Cc1ccc(NC(=O)CN(C)C(=O)c2cccc(Br)c2)cc1	17%	-1%	8%	13%	-5%	-1
CC1=CC2=NC(=O)/C(=C\c3cc(C)n(-c4ccccc4F)c3C)C(=N)N2O1	9%	-6%	2%	158%	-3%	-11
COc1ccc(C(=O)COC(=O)[C@H](C)Nc2ccc(C(F)(F)F)cc2[N+](=O)[O-])c(OC)c1	40µM*	?	-20%	?	-27%	?
COc1ccc(NC(=O)c2cc(-c3ccco3)nc3ccccc23)cc1	.	-13%	-22%	?	-16%	?
Cn1c(O)c(/C=N/NC(=O)c2cc3ccccc3cc2O)c2ccccc21	?	-20%	-24%	?	-23%	-27
Cc1ccc(-c2csc(/C(C#N)=C(\O)CCl)n2)cc1	?	45µM*	-22%	?	-18%	?
CC1=NNC(=O)/C1=C\c1cn(-c2ccccc2)nc1-c1cccs1	18%	-16%	-9%	?	-9%	-28
COc1ccc(Cl)cc1NC(=O)CSc1nnc(C)n2c1cc1occc12	?	-14%	.	4%	-2%	.
Cc1nc(C)c(-c2ccc(SCC(=O)Nc3ccccc3F)nn2)s1	-28%	-20%	.	21%	-3%[60.1 µM]	.
CCn1c(=O)c2cc(C(=O)Nc3cc(C)c(Cl)cc3OC)sc2c2ccccc21	8%	-10%	.	10%	1%	.
O=C(Nc1cc(C(=O)Nc2ccc(S(=O)(=O)O)cc2S(=O)(=O)O)cc(C(=O)Nc2ccc(S(=O)(=O)O)cc2S(=O)(=O)O)c1)Nc1cc(C(=O)Nc2ccc(S(=O)(=O)O)cc2S(=O)(=O)O)cc(C(=O)Nc2ccc(S(=O)(=O)O)cc2S(=O)(=O)O)c1	0.22µM*	0.1µM*	.	1.3µM*	0.18µM*!	.
C/C(=N\NC(=O)c1ccc(-c2ccccc2)cc1)C1C(=O)c2ccccc2C1=O	-9%	32µM*	?	?	-5%	-18
O=C1S/C(=C\C=C\c2ccco2)C(=O)N1c1ccccc1	32µM*	45µM*	-25%	13µM*	45µM*	-50*
Cc1noc(NS(=O)(=O)c2ccc(NC(=O)c3ccc(N4C(=O)c5ccccc5C4=O)cc3)cc2)c1C	35µM*	79µM*	?	?	?	-2
COc1ccccc1C1C2=C(N=c3s/c(=C/c4cccc(OCC(=O)O)c4)c(=O)n31)c1ccccc1CC2 (stereo unspecified)	50µM*	40µM*	-32%	?	-31%	?
Cc1cc(C)c2nc(Cl)c(CN(Cc3ccco3)C(=O)Nc3ccccc3C)cc2c1	1%	-7%	-13%	89µM*	-8%	.
COc1ccc(S(=O)(=O)NCCC(=O)NC2CCCCC2C)cc1[N+](=O)[O-] (stereo unspecified)	.	-18%	-6%[11.6 µM]	50µM*	-21%	-12
COc1cc(OC)c(NC(=O)Nc2nnc(N(C)C3CCCCC3)s2)cc1Cl	7%	-19%	.	30%	1%	.
Cn1c(NC(=O)c2ccc(F)cc2)nc2ccccc21	5%	-17%	-1%[11.6 µM]	89µM*	-14%	-4
CCCCCCNC(=O)N[C@H](C(=O)NCCC[C@H]1CN2C(=NC[C@H]2C)N1CCC(c1ccccc1)c1ccccc1)C(C)O (stereo partly specified)	7%	.	.	.	.	.
SMILES	POLB inh	Pol eta inh	WRN helicase inh	POLI inh	POLK inh	PI5P4Ka inh
COc1cccc(CNC(=O)Cn2nc(C)c3sc4ccccc4c3c2=O)c1OC	-16%	-15%	.	-10%	-2%	.
CCOc1cc2c(c3c1C(c1ccccc1)N(S(=O)(=O)c1ccc(C)cc1)C3)C(=O)C=CC2=O (stereo unspecified)	.	.	-6%	.	.	-85*
O=C(NC1CCCCCC1)c1ccco1	5%	-4%	4%[11.6 µM]	32µM*	89µM*	2
CCSC1=C(C#N)C2(CCCC2)C(C#N)=C(N)N1	16%	-15%	?	-1%	-12%	-57*
COc1cc(O)c2c(=O)c(O)c(-c3ccc(O)c(O)c3)oc2c1	.	.	.	.	0.95µM*	.
COc1ccc(-c2noc(-c3ccc(N4CCC(C)CC4)c([N+](=O)[O-])c3)n2)cc1OC	79µM*	-6%	.	-18%	?	.
CCOC(=O)c1c(NC(=O)c2nc(SCC)ncc2Cl)sc(C(C)=O)c1C	27%	-5%	.	-7%	-20%	.
Cc1cccc(C2C3=C(Nc4[nH]n(-c5ccccc5)c(=O)c42)c2ccccc2C3=O)c1 (stereo unspecified)	?	13µM*	-5%[11.6 µM]	?	?	?
O=C(CSc1nc(C2CC2)nc2ccccc12)Nc1ccccc1	6%	5%	-4%	8%	-6%	-7
COc1cc2ccc(=O)oc2cc1O	.	-8%	-1%	5%	16%	3
N#Cc1ccccc1OCC(=O)NC(=O)NCc1ccccc1	2%	-10%	1%	54%	-3%	9
CC(=O)Nc1cccc(Oc2nc(NC(C)C)nc3cc(-c4ccccc4)sc23)c1	.	.	-10%	.	.	21
COc1ccc(CN2C(=O)C(CC(=O)NCc3cccs3)CC(C(=O)N(C(C)C)C(C)C)=C2C)cc1 (stereo unspecified)	.	-15%	-1%	.	.	3
Cc1cc(C)n2nc(-c3cccnc3)nc2n1	0%	-22%	-18%	25%	-4%	2
Fc1ccc(-c2csc(=S)[nH]2)cc1	19%	6%	-35%	-8%	-7%	-51*
Cc1cccc(CN(CC(=O)N/N=C/c2ccco2)S(=O)(=O)c2ccc(Cl)cc2)c1	?	28µM*	?	?	-32%	-23
O=c1[nH]c2cc3c(cc2cc1CN(Cc1cccs1)Cc1nnnn1Cc1ccco1)OCCO3	32µM*	18µM*	?	?	25µM*	-83*
COc1ccc(F)cc1C(=O)C1CCCN(Cc2ccc(Sc3nncn3C)o2)C1 (stereo unspecified)	-2%	-24%	-2%	10%	1%[60.1 µM]	0

Source: PubChem BioAssay
